Consider 44 molecules from the antibiotic and cytotoxicity screens of Wong et al. (2023).

Among all 39,000 compounds or so, about 3,300 (8.5%) were called active. The sample holds actives, similar compounds and a random draw of the others, so the mix is not that of the screen.

In this assay the test system is HepG2. Put plainly: cytotoxicity call (relative viability < 0.9). Particulars: 10 µM.
Consider `CCC(=O)Nc1ccc2c(c1)OC[C@H](C)N(C(=O)CN1CCOCC1)C[C@H](C)[C@@H](OC)CN(C)C2=O`, for which the cytotoxicity call was “inactive”.
The entry for `CC1=C(C(=O)O)N2C(=O)[C@@H](NC(=O)[C@H](N)c3ccc(O)cc3)[C@H]2SC1` is “inactive”.
The entry for `Cc1noc(C)c1S(=O)(=O)Nc1ccc2c(c1)C(=O)N([C@H](C)CO)C[C@@H](C)[C@@H](CN(C)Cc1ccc(-c3ccccc3)cc1)O2` is “inactive”.
The result for `C[C@@H]1CCCCO[C@@H](CN(C)Cc2ccc(Cl)c(Cl)c2)[C@@H](C)CN([C@H](C)CO)C(=O)c2cc(NC(=O)C3CCCCC3)ccc2O1` reads “active”.
As to `CNC[C@@H]1Oc2ccc(NC(=O)CCN3CCOCC3)cc2CC(=O)N([C@H](C)CO)C[C@H]1C`, the cytotoxicity call is “inactive”.
The result for `C[C@@H]1CCCCO[C@@H](CN(C)CC2CCCCC2)[C@H](C)CN([C@@H](C)CO)C(=O)c2cc(NC(=O)Cc3ccccc3)ccc2O1` reads “inactive”; that for `C[C@@H]1CCCCO[C@H](CN(C)C(=O)Nc2ccccc2)[C@H](C)CN([C@@H](C)CO)C(=O)c2cc(NS(=O)(=O)c3ccc(Cl)cc3)ccc2O1`, “inactive”.
For the molecule `C[C@@H]1CCCCO[C@@H](CN(C)Cc2ccccc2)[C@H](C)CN([C@@H](C)CO)C(=O)c2cc(NC(=O)CCC(F)(F)F)ccc2O1`, the cytotoxicity call was “inactive”.
The result for `C[C@@H]1CN([C@@H](C)CO)C(=O)CCCn2nncc2CO[C@H]1CN(C)C(=O)Nc1ccc(C(C)(C)C)cc1` reads “inactive”; that for `C[N+](C)(C)CCCC[C@@H]1NC(=O)[C@H]2C[C@@H](C(=O)NCCCCCCN)[C@@H](c3ccc(O)cc3)N2C1=O`, “inactive”; that for `O=C(O)c1cn2cccc(O)c2n1`, “inactive”.
The result for `C[C@H]1CCCCO[C@H](CN(C)C(=O)c2ccccc2)[C@@H](C)CN([C@@H](C)CO)C(=O)c2cc(NC(=O)Nc3ccc(C(F)(F)F)cc3)ccc2O1` reads “inactive”; that for `C[C@H]1CCCCO[C@H](CN(C)C(=O)Nc2ccccc2)[C@@H](C)CN([C@@H](C)CO)C(=O)c2cc(NC(=O)C3CCCCC3)ccc2O1`, “inactive”.
The result for `C[C@@H]1CN([C@@H](C)CO)C(=O)c2cc(NC(=O)Nc3ccc(C(F)(F)F)cc3)ccc2O[C@@H]1CN(C)CC1CCCCC1` reads “active”.
For the molecule `COc1cc(OC)c([C@@H]2c3c(n(C)c(=O)n(C)c3=O)N=C3COC(=O)C32)cc1OC` (stereo not given in full), the cytotoxicity call was “inactive”.
The entry for `C[C@H]1CN([C@@H](C)CO)C(=O)Cc2cc(NS(=O)(=O)c3ccccc3)ccc2O[C@@H]1CN(C)Cc1ccc(Cl)c(Cl)c1` is “active”; for `C[C@H](CO)N1C[C@H](C)[C@H](CN(C)C(=O)C2CCOCC2)Oc2ncc(C#Cc3cccc(F)c3)cc2C1=O` it is “inactive”; for `Cc1ccc(S(=O)(=O)Nc2ccc3c(c2)C(=O)N([C@H](C)CO)C[C@@H](C)[C@H](CN(C)C(=O)Nc2cccc4ccccc24)O3)cc1` it is “active”.
Turning to `C[C@H](CO)N1C[C@H](C)[C@H](CN(C)Cc2ccc(Oc3ccccc3)cc2)Oc2c(NC(=O)Nc3cccc4ccccc34)cccc2C1=O`, the cytotoxicity call is “inactive”.
The result for `C[C@@H]1CN([C@@H](C)CO)S(=O)(=O)c2ccc(C#Cc3cccc(F)c3)cc2O[C@@H]1CN(C)S(=O)(=O)c1ccccc1F` reads “inactive”.
On to `COC1=C(OC)C(=O)C(CCCCCCCCCCO)=C(C)C1=O`, for which the cytotoxicity call was “active”.
The result for `N[C@H](C(=O)O)c1ccc(C(=O)O)c(O)c1` reads “inactive”; that for `CCOC(=O)n1ncc(C#N)c1N`, “inactive”; that for `CC12CC3CC(C)(C1)CC(N)(C3)C2.Cl`, “active”.
The result for `COc1ccc(NC(=O)N(C)C[C@@H]2OCCCC[C@@H](C)Oc3ccc(NS(=O)(=O)c4c(C)noc4C)cc3C(=O)N([C@@H](C)CO)C[C@H]2C)cc1` reads “inactive”.
The entry for `C[C@@H]1CN([C@H](C)CO)C(=O)Cc2cc(NC(=O)NC3CCCCC3)ccc2O[C@H]1CN(C)Cc1ccc(Oc2ccccc2)cc1` is “inactive”; for `NS(=O)(=O)c1ccccc1` it is “inactive”.
In the case of `Cc1ccc(S(=O)(=O)Nc2ccc3c(c2)CC(=O)N([C@H](C)CO)C[C@H](C)[C@@H](CN(C)S(=O)(=O)c2c(C)noc2C)O3)cc1`, the cytotoxicity call was “inactive”.
The result for `C=CCN1C(=O)[C@]2(O[C@H](CCO)[C@@H]([Si](C)(C)c3ccc(OC)cc3)[C@@H]2C)c2cc(N(C=O)c3ccccc3)ccc21` reads “active”.
The entry for `CC(C)CC#Cc1cnc2c(c1)C(=O)N([C@H](C)CO)C[C@@H](C)[C@@H](CN(C)C(=O)c1ccc3c(c1)OCO3)O2` is “inactive”; for `CC(C)NC(=O)Nc1ccc2c(c1)C(=O)N([C@@H](C)CO)C[C@@H](C)[C@@H](CN(C)S(=O)(=O)c1cn(C)cn1)OCCCC[C@@H](C)O2` it is “inactive”.
The entry for `Cc1ccc(S(=O)(=O)N(C)C[C@@H]2Oc3ccc(NC(=O)Nc4cccc5ccccc45)cc3CC(=O)N([C@@H](C)CO)C[C@H]2C)cc1` is “inactive”; for `O=C1N[C@H](Cc2c[nH]c3ccccc23)COC(=O)[C@@H](Cc2ccc(F)cc2)CC=CC[C@@H]1CC(=O)N(CCO)Cc1ccccc1` it is “inactive”.
For the molecule `CCCCC1C(=O)N(c2ccccc2)N(c2ccc(O)cc2)C1=O` (stereo not given), the cytotoxicity call was “active”.
The result for `COc1ccc(-c2cc(=O)c3c(O)cc(OC)cc3o2)cc1` reads “inactive”; that for `C[C@H](CO)N1C[C@H](C)[C@@H](CN(C)Cc2ccc(Cl)c(Cl)c2)Oc2c(NS(=O)(=O)c3ccccc3)cccc2C1=O`, “active”.
The entry for `CO[C@H]1O[C@H](CO)[C@@H](OC(=O)Nc2ccccc2-c2ccccc2)[C@H](OC(=O)Nc2ccccc2)[C@@H]1OC(=O)Nc1ccccc1` is “active”; for `Cc1noc(C)c1NC(=O)N(C)C[C@H]1Oc2ccc(NC(=O)c3ccncc3)cc2C(=O)N([C@@H](C)CO)C[C@H]1C` it is “inactive”.
The entry for `C[C@@H]1CN([C@H](C)CO)C(=O)c2cc(NC(=O)Cn3cnnn3)ccc2O[C@@H]1CN(C)Cc1ccc(C(=O)O)cc1` is “inactive”.
As to `O=C(C[C@H]1CC[C@@H]2[C@H](COC[C@@H](O)CN2C(=O)C2CC2)O1)NCc1ccncc1`, the cytotoxicity call was “inactive”.
The result for `COc1ccc(NC(=O)Nc2ccc3c(c2)C(=O)N([C@@H](C)CO)C[C@@H](C)[C@@H](CN(C)S(=O)(=O)c2ccc(C)cc2)OCCCC[C@@H](C)O3)cc1` reads “inactive”; that for `O=C(O)[C@H]1NC(=O)[C@@H]1Cc1ccccc1`, “inactive”; that for `C[C@@H]1CN([C@H](C)CO)C(=O)Cc2cc(NC(=O)CCCCCC(=O)Nc3ccccc3N)ccc2O[C@H]1CN(C)Cc1ccc(-c2ccccc2)cc1`, “inactive”.
As to `CNC[C@H](O)c1ccc(O)c(O)c1`, the cytotoxicity call is “inactive”.
